Assay results reported in ChEMBL document CHEMBL2218924, “A broad activity screen in support of a chemogenomic map for kinase signalling research and drug discovery” (Biochem J, 2013).

The compounds below were run against Tyrosine-protein kinase BTK (Homo sapiens) (UniProt Q06187). Settings: at 10 µM.
Chain of Tyrosine-protein kinase BTK (Homo sapiens) (Q06187 whole entry): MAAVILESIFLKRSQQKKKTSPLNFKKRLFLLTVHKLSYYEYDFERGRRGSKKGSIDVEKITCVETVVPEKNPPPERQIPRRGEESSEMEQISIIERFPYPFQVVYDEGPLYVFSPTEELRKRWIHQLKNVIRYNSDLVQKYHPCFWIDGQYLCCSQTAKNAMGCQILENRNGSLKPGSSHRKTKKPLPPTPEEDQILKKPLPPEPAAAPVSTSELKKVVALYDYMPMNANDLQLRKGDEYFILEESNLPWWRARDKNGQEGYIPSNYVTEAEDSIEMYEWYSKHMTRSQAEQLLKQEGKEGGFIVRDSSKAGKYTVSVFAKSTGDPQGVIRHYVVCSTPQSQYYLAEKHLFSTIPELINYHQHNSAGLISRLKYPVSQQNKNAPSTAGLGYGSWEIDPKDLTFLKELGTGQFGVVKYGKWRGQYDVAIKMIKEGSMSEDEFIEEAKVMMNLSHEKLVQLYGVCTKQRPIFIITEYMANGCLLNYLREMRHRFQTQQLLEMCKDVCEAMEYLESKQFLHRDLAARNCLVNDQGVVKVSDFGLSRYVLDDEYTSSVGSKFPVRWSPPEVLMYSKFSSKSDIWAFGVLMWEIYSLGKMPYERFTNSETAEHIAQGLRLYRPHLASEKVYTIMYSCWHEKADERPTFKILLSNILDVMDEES

Compared with CCN(CC)CCCCN1c2ccccc2Oc2ccc(Cl)cc21, Cn1nc2c3c(cccc31)C(=O)c1ccccc1-2 is lower in residual activity: 109% for the first, 76% for the second.

Compared with O=[N+]([O-])c1ccc(-c2nc(-c3ccc(F)cc3)c(-c3ccncc3)[nH]2)cc1, N#CCCc1ccc2c(c1)-c1[nH]c3ccc([N+](=O)[O-])cc3c1CC(=O)N2 is higher in residual activity: 56% for the first, 66% for the second.

Going from Cc1ccc(S(=O)(=O)/C=C/C#N)cc1 to N#CC(C#N)=C(N)/C(C#N)=C/c1ccc(O)cc1, the residual activity rises from 96% to 118%.

First: COc1cc2ncnc(Nc3ccc(NC(=O)c4ccccc4)cc3)c2cc1OC
Second: COc1cc2ncnc(N3CCN(C(=O)Nc4ccc(Oc5ccccc5)cc4)CC3)c2cc1OC
The residual activity of the first is lower: 68% for the first, 112% for the second.

First: Cc1nc2cc3nc(-c4cccs4)cnc3cc2n1C
Second: Cc1cc2ncc(-c3ccccc3)nc2cc1C
The residual activity of the first is lower: 83% for the first, 105% for the second.

Going from CC(C)n1cnc2/c(=N/c3cccc(Cl)c3)nc(NCCO)[nH]c21 to Nc1cccc(-c2cc3c(Oc4cccc(O)c4)ncnc3[nH]2)c1, the residual activity falls from 32% to -1%.

Going from Cc1cc(Nc2nc(-c3ccccc3)nc3ccccc23)n[nH]1 to c1ccc(-c2n[nH]cc2-c2ccnc3ccccc23)nc1, the residual activity rises from 0% to 100%.

Going from N#Cc1cnc2cnc(NCc3cccnc3)cc2c1Nc1ccc(F)c(Cl)c1 to O=C(Nc1cccc(Nc2nccc(Nc3cccc(C(F)(F)F)c3)n2)c1)C1CC1, the residual activity falls from 58% to 6%.

Going from COc1ccc(S(=O)(=O)N(CCO)c2ccccc2CN(C)C/C=C/c2ccc(Cl)cc2)cc1 to Nc1nc(Nc2ccc(S(N)(=O)=O)cc2)nn1C(=S)Nc1c(F)cccc1F, the residual activity falls from 93% to 27%.

Compared with O=C1Nc2cc(Br)ccc2/C1=C1/Nc2ccccc2/C1=N\O, O=C1NC(=O)c2c1c1c3ccccc3[nH]c1c1[nH]c3cc(Br)ccc3c21 is higher in residual activity: 0% for the first, 68% for the second.

Going from COc1ccc(OC)c2c(=S)c3ccccc3[nH]c12 to O=Nc1c(-c2c(O)[nH]c3ccccc23)[nH]c2ccccc12, the residual activity falls from 82% to 4%.

Going from O=C(Nc1cccc(Nc2cc(Nc3cccc(C(F)(F)F)c3)ncn2)c1)C1CC1 to O=C1NC(=O)c2cc(Nc3ccc(F)cc3)c(Nc3ccc(F)cc3)cc21, the residual activity rises from 71% to 87%.

First: O=C1Nc2ccc(Br)cc2/C1=C\c1cc2c([nH]1)CCCC2
Second: COc1ccc(C(=O)Nc2sc3c(c2C(N)=O)CCCC3)cc1OC
The residual activity of the first is lower: 109% for the first, 118% for the second.

Going from CO[C@@H]1[C@H](N(C)C(=O)c2ccccc2)C[C@H]2O[C@]1(C)n1c3ccccc3c3c4c(c5c6ccccc6n2c5c31)C(=O)NC4 to Oc1n[nH]c2nnc(-c3c(-c4ccccc4)nn4ccccc34)cc12, the residual activity falls from 35% to 33%.

For CO[C@H]1[C@@H](OC)C[C@H](C)[C@@H](OC)C2=CC(=O)C=C(NC(=O)/C(C)=C/C=C/[C@H](OC)[C@@H](OC(N)=O)/C(C)=C/[C@@H]1C)C2=O, the residual activity was 101%.
